The text below walks through data of PubChem BioAssay.

A word on the inhibition: it is the change of the read-out against control, counted positive when it falls.

A short description of test [1]: blockers of polyQ-driven CASP3 activation – cell-based (AID 1583). To be noted: polyglutamine-induced caspase-3 activation, cell assay; stronger effect = higher value;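 tested at 10 µM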.
The nature of test [2]: yeast 75Q aggregation reduction – 75Q-TubU reporter (AID 1593). To be noted: Yeast 75Q polyglutamine aggregation reporter.
A short description of test [3]: restoration of touch response, mutant HTT neurons – whole organism, C. elegans mechanosensory neurons, N-terminal huntingtin (AID 1599). As to conditions: C. elegans polyQ-huntingtin mechanosensory neurons, stronger effect = higher value.
Test [4] can be described thus: blockers of cytochrome c efflux from mitochondria – biochemical, purified mitochondria (AID 1603).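 Note: mouse liver mitochondria challenged with calcium chloride; signal normalized to the plate average as 100%.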 To be noted: stronger effect = lower value.
Test [5] in a line: polyglutamine aggregate formation blockers (AID 1604). As to conditions: polyglutamine-induced protein aggregation inhibition assay; stronger effect = higher value; tested at 2.5 µM.
Test [6] in a line: glutamate transport activators, MN-1 cells, MN-1 cell line (AID 1612).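 Note: tested at 1 µM final; 0% = mean of DMSO vehicle wells on each plate; positive means more glutamate uptake than control and negative means less.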 As to conditions: MN-1 motor neuron cells, stronger effect = higher value.
Test [7] in a line: 75Q-TubH aggregate inhibition, S. cerevisiae, yeast (AID 1616). To be noted: S. cerevisiae 75Q-TubH polyglutamine aggregation suppression; stronger effect = higher value.
The nature of test [8]: compounds altering viability of human ES cells (AID 493140; call rule not given here;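 note: cells exposed to compounds for four days before counting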). As to conditions: human embryonic stem cell survival screen; stronger effect = higher value.
The nature of test [9]: modulation of C. elegans fzo-1 (AID 1259413; call rule not given here;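 note: fzo-1 mutant C. elegans worms in liquid wells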). As to conditions: C. elegans fzo-1 modulator screen, mean read-out; stronger effect = higher value.
The nature of test [10]: galactose survival enhancers in mitochondrial complex I cybrids – cell-based, galactose medium, ATP luminescence, primary screen (AID 1645843;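 active = z-score of at least 1.8 in each of two replicates, scored against plate mean and spread of sample wells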;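 note: positive z means more ATP and so rescue of galactose-driven cybrid death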). To be noted: complex I mutant cybrid cells, 72 h, stronger effect = higher value.
Another test concerns F380Y/beta1. Nature of the test: BK channel mutant inhibitors and activators – cell-based, U2OS BacMam, thallium flux, beta subunits, selectivity assay, profiling panel (AID 1259406).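 Note: initial slope of Thallos dye fluorescence rise after thallium is added; log ratio against the mean of 0.3% DMSO vehicle wells on the same plate.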 To be noted: U2OS BacMam BK variants, at 30 µM.
In the next test the test system is F380Y/beta2Delta. The test is described as above. To be noted: U2OS BacMam BK variants, at 30 µM.
Another test concerns F380Y/beta4. The test is described as above. To be noted: U2OS BacMam BK variants, at 30 µM.
The target of test [11] is Calcium-activated potassium channel subunit alpha-1 (Homo sapiens) + Leucine-rich repeat-containing protein 26 (Homo sapiens) (UniProt Q12791+Q2I0M4). Described as above. To be noted: U2OS BacMam BK variants, F380Y/Slo1WT/gamma1, at 30 µM.
The next test concerns R275C. The description is as above. To be noted: U2OS BacMam BK variants, at 30 µM.
For a further test, the system named is R275C/beta1. The description is as above. As to conditions: U2OS BacMam BK variants, at 30 µM.
In a further test the test system is R275C/beta2Delta. The description is as above. To be noted: U2OS BacMam BK variants, at 30 µM.
Another test deals with R275C/beta4. The test is described as above. As to conditions: U2OS BacMam BK variants, at 30 µM.
In a further test the test system is R275C/Slo1WT/beta2. The description is as above. To be noted: U2OS BacMam BK variants, at 30 µM.
Test [12] has as its system Neuropilin-2 / VEGF-C interaction (human). Nature of the test: small molecules blocking Neuropilin-2/VEGF-C interaction – biochemical, microplate binding format, z-score (AID 743281; call rule not given here). To be noted: microplate NRP2/VEGF-C binding assay; stronger effect = lower value.

Where “and” joins values, the source holds several entries; their conditions need not be identical. Identical values can stand only once. For part of these data: Entries with a potency or affinity are not part of this list. Calls of active or inactive are those of the source.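 Rule for the calls, unless noted: active = thallium flux through the channel raised or lowered by more than 3 SD from vehicle-only wells, actives on both sides; inactive = the rest.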

Chain of Calcium-activated potassium channel subunit alpha-1 (Homo sapiens) + Leucine-rich repeat-containing protein 26 (Homo sapiens) (Q2I0M4 whole entry, looked up, one chain of several): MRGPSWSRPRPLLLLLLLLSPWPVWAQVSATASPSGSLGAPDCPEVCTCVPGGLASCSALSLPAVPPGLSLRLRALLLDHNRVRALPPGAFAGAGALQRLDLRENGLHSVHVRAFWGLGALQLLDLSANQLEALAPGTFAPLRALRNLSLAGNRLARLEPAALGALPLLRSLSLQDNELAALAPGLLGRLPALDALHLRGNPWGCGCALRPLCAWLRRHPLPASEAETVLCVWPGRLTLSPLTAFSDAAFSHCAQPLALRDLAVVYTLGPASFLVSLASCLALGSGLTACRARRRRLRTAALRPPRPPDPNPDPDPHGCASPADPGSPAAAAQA

`c1ccc2c(CC3=NCCN3)cccc2c1`: in test [1], the inhibition worked out at 16.4%. In addition, in test [2], the score was determined as 1.41. The rescue above control in test [3] is -1.7. In addition, the cytochrome c release ratio in [4] turned out to be 1.14. Further, the inhibition of aggregation in [5] worked out at 79.6%. Besides, in test [6], the glutamate uptake change is -6.49%. This compound also returned an aggregation suppression score in test [7] of 1.49. In addition, the survival in [8] is 12.7 (inactive). Besides, the mean signal in [9] is 245 (inactive). The z-score in [10] was 0.47 (inactive) and 0.505 (inactive). Further, the log fold change Tl+ flux in the test on F380Y/beta1 was 0.0282 (inactive); in the test on F380Y/beta2Delta, -0.014 (inactive); in the test on F380Y/beta4 it was 0.0394 (inactive); in [11] it was 0.0291 (inactive); with R275C, -0.0401 (inactive); with R275C/beta1 it was -0.0378 (inactive). In addition, the figures for the log fold change Tl+ flux with R275C/beta2Delta, in the test on R275C/beta4 and with R275C/Slo1WT/beta2 were 0.00508 (inactive), -0.0196 (inactive) and -0.0172 (inactive), respectively.
With `CCOc1ccc2ccccc2c1C(=O)N[C@@H]1C(=O)N2[C@@H]1SC(C)(C)[C@@H]2C(=O)O`, the survival in test [8] is 3.33 (inactive). Moreover, the mean signal in test [9] was 253 (inactive). Further, the z-score in test [10] is 0.835 (inactive). In addition, the log fold change Tl+ flux with F380Y/beta1 was -0.0293 (inactive); in the test with F380Y/beta2Delta, -0.0424 (inactive); with F380Y/beta4, -0.0322 (inactive); in test [11], 0.0363 (inactive); in the test on R275C it was -0.00323 (inactive); in the test with R275C/beta1 it was 0.00845 (inactive). Further, the values for the log fold change Tl+ flux with R275C/beta2Delta, in the test on R275C/beta4 and with R275C/Slo1WT/beta2 were 0.0249 (inactive), -0.041 (inactive) and 0.0157 (inactive), respectively.
In test [1], `Cc1cccc(CN2CCN(C(c3ccccc3)c3ccc(Cl)cc3)CC2)c1` (centres undefined) had an inhibition of 7.71%. In test [2], this compound came in with a score of 1.9. The rescue above control in test [3] was 1.73. In addition, the cytochrome c release ratio in test [4] was 0.33. The compound also returned an inhibition of aggregation in test [5] of 63.4%. The glutamate uptake change in [6] was found to be 17.6%. Also, the aggregation suppression score in [7] amounted to 1.86. The survival in [8] was 3.33 (inactive). Further, in test [9], the mean signal is 222 (inactive). For the same compound, the z-score in [10] is -1.5 (inactive). The log fold change Tl+ flux in the test with F380Y/beta1 is -0.208 (active); in the test with F380Y/beta2Delta it was 0.0401 (inactive); in the test on F380Y/beta4, -0.141 (active); in test [11] it was -0.0345 (inactive); in the test on R275C it was 0.00971 (inactive); in the test on R275C/beta1, -0.0498 (inactive). The log fold change Tl+ flux is 0.0052 (inactive) in the test on R275C/beta2Delta, -0.091 (inactive) in the test on R275C/beta4 and -0.00698 (inactive) in the test on R275C/Slo1WT/beta2.
With `Cc1ccc(O)c([C@H](CCN(C(C)C)C(C)C)c2ccccc2)c1`, the z-score in [12] is -0.0447 (inactive). Besides, the mean signal in test [9] is 219 (inactive). The log fold change Tl+ flux in the test on F380Y/beta1 was 0.0975 (active); in the test with F380Y/beta2Delta it was 0.0454 (inactive); in the test on F380Y/beta4, 0.136 (active); in [11], 0.0595 (inactive); with R275C it was -0.0487 (inactive); in the test on R275C/beta1, 0.03 (inactive). Further, the log fold change Tl+ flux in the test with R275C/beta2Delta was 0.0798 (inactive); in the test on R275C/beta4 it was 0.0668 (inactive); in the test with R275C/Slo1WT/beta2 it was 0.0213 (inactive).
Take `CC(C)(C)NC[C@H](O)COc1nsnc1N1CCOCC1`: the survival in test [8] is 4.17 (inactive). In addition, the mean signal in test [9] was 275 (inactive). In [10], the z-score was 0.57 (inactive) and -0.2 (inactive) and 0.33 (inactive). Moreover, the log fold change Tl+ flux in the test with F380Y/beta1 was -0.0365 (inactive); in the test on F380Y/beta2Delta it was 0.019 (inactive); in the test with F380Y/beta4 it was 0.0021 (inactive); in test [11], 0.00124 (inactive); in the test with R275C it was -0.000858 (inactive); with R275C/beta1, -0.0605 (inactive). Further, the log fold change Tl+ flux with R275C/beta2Delta is -0.0488 (inactive); with R275C/beta4 it was -0.0714 (inactive); with R275C/Slo1WT/beta2, -0.0819 (inactive).
Consider `CCCSc1ccc2nc(NC(=O)OC)[nH]c2c1`, for which the inhibition in [1] turned out to be 25.8%. The score in test [2] worked out at 0.16. In test [3], this compound registered a rescue above control of -16.6. Moreover, in test [4], the cytochrome c release ratio turned out to be 0.88. The same compound displayed an inhibition of aggregation in test [5] of 11.8%. Besides, the glutamate uptake change in test [6] was determined as 21.4%. In addition, the aggregation suppression score in test [7] was 0.174. Moreover, in test [8], the survival was 0.917 (inactive). Further, the mean signal in [9] is 254 (inactive). Besides, the z-score in test [10] was 0.56 (inactive) and -0.955 (inactive). For the same compound, the log fold change Tl+ flux was -0.0515 (inactive) in the test on F380Y/beta1; 0.0117 (inactive) in the test with F380Y/beta2Delta; -0.0654 (inactive) in the test with F380Y/beta4; -0.0345 (inactive) in test [11]; 0.0372 (inactive) with R275C; 0.0301 (inactive) in the test on R275C/beta1. The log fold change Tl+ flux is 0.0234 (inactive) in the test on R275C/beta2Delta, -0.0656 (inactive) in the test on R275C/beta4 and -0.017 (inactive) with R275C/Slo1WT/beta2.
On to `C[C@@H]1O[C@@H](OC[C@H]2O[C@@H](Oc3c(-c4ccc(O)c(O)c4)oc4cc(O)cc(O)c4c3=O)[C@H](O)[C@@H](O)[C@@H]2O)[C@H](O)[C@H](O)[C@H]1O`, for which the inhibition in test [1] is 3.3%. The compound also returned a score in [2] of 1.12. The same compound gave a rescue above control in [3] of 13.8. Further, the cytochrome c release ratio in [4] came to 1.08. Also, in test [5], the inhibition of aggregation was 48.6%. For the same compound, the glutamate uptake change in test [6] amounted to 32.8%. Besides, the aggregation suppression score in [7] came to 0.985. For the same compound, the z-score in test [12] was 0.702 (inactive). The mean signal in test [9] is 242 (inactive). Moreover, the log fold change Tl+ flux in the test on F380Y/beta1 was 0.04 (inactive); in the test on F380Y/beta2Delta it was 0.0273 (inactive); in the test with F380Y/beta4 it was -0.0248 (inactive); in [11], -0.026 (inactive); in the test with R275C, 0.0426 (inactive); in the test on R275C/beta1, -0.0081 (inactive). Besides, the log fold change Tl+ flux was 0.00535 (inactive) in the test on R275C/beta2Delta, -0.00112 (inactive) in the test with R275C/beta4 and 0.0255 (inactive) with R275C/Slo1WT/beta2.
Turning to `C[C@]12CCC(=O)C=C1CC[C@@H]1[C@@H]2[C@@H](O)C[C@@]2(C)[C@H]1CC[C@]2(O)C(=O)COC(=O)CCC(=O)O`, in [9], the mean signal was 257 (inactive). In [10], the z-score is -0.315 (inactive). Further, the log fold change Tl+ flux in the test with F380Y/beta1 was -0.0186 (inactive); in the test on F380Y/beta2Delta it was 0.00491 (inactive); in the test on F380Y/beta4 it was 0.0128 (inactive); in [11], 0.0102 (inactive); in the test on R275C, 0.0834 (inactive); in the test on R275C/beta1, 0.0319 (inactive). Also, the log fold change Tl+ flux is 0.0103 (inactive) in the test with R275C/beta2Delta, -0.0484 (inactive) with R275C/beta4 and -0.0271 (inactive) in the test on R275C/Slo1WT/beta2.
Turning to `CC(COc1ccccc1)NC(C)C(O)c1ccc(O)cc1` (centres undefined), the survival in [8] was 10.8 (inactive). The mean signal in test [9] is 247 (inactive). In test [10], the z-score was 0.74 (inactive). Moreover, the log fold change Tl+ flux with F380Y/beta1 was 0.0456 (inactive); in the test on F380Y/beta2Delta, 0.0627 (inactive); in the test on F380Y/beta4 it was 0.0762 (inactive); in test [11], -0.0341 (inactive); in the test with R275C, 0.0486 (inactive); with R275C/beta1, 0.000959 (inactive). In addition, the figures for the log fold change Tl+ flux with R275C/beta2Delta, with R275C/beta4 and in the test with R275C/Slo1WT/beta2 were 0.0577 (inactive), 0.0625 (inactive) and 0.0192 (inactive), respectively.
Take `OCCN1C[C@H](O)[C@@H](O)[C@H](O)[C@H]1CO`: the z-score in test [12] was -1.24 (inactive). Also, the mean signal in test [9] was 232 (inactive). Further, the log fold change Tl+ flux in the test on F380Y/beta1 is -0.0621 (inactive); with F380Y/beta2Delta, -0.0041 (inactive); in the test on F380Y/beta4, -0.0159 (inactive); in test [11] it was -0.0394 (inactive); with R275C, -0.0048 (inactive); with R275C/beta1 it was -0.0736 (inactive). For the same compound, the log fold change Tl+ flux in the test on R275C/beta2Delta was -0.00824 (inactive); in the test on R275C/beta4 it was -0.031 (inactive); in the test on R275C/Slo1WT/beta2, -0.0316 (inactive).
